High-throughput results from PubChem.
A selection: hits, their analogues and other compounds. The true share with any hit is near 3.8%.
ADAM17 inh: inhibitors of human ADAM17; P78536; recombinant ADAM17, EDANS/DABCYL FRET peptide cleavage; inhibition, % at 6.95 µM; actives 0.83% (n = 370,000); AID 720648;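 active = inhibition above the mean of compounds lying between control limits plus 3 SD, set per campaign, cut at about 8.5% in these data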;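 also: 0% = DMSO-only wells as the low control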
ADAM10 inh: inhibitors of human ADAM10. inhibition, % at 7 µM. actives 0.62% (n = 370,000). recombinant ADAM10, EDANS/DABCYL FRET peptide cleavage, 3 h. O14672;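 active = inhibition above a per-campaign cutoff equal to the mean of compounds falling between control-based bounds plus 3 SD, cut at about 20% in these data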;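 also: 0% = DMSO wells while the 100% control is not disclosed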
Target sequence (O14672 214-748 limits assumed): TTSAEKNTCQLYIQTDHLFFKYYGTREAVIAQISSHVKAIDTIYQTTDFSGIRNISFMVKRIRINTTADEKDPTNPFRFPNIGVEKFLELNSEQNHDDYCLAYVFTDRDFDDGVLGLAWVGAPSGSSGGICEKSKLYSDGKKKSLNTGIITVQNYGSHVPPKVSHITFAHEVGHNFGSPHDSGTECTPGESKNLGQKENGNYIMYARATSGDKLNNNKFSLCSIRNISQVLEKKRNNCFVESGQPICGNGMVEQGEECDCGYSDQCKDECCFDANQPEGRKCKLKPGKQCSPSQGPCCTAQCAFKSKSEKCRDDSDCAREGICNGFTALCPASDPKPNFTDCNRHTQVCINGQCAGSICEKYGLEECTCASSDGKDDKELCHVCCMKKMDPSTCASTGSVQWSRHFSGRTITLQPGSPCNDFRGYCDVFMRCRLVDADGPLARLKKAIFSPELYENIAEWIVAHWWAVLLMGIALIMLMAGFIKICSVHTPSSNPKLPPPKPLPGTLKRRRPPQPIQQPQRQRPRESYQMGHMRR
KLK7 zymogen act: activates the human kallikrein-7 zymogen; purified proKLK7, EDANS-DABCYL substrate fluorescence; 100% is mature enzyme control, 0% vehicle; actives 0.9% (n = 370,000); activation, % at 7 µM; P49862;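 active = activation above the mean of all tested compounds plus 3 SD, computed per campaign excluding outliers beyond control limits, cut at about 13% in these data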
FGF22 binding: shifts melting point of recombinant human FGF22. activity (Tm shift, normalised), % at 9.99 µM. actives 1.5% (n = 340,000). recombinant FGF22 thermal shift, SYPRO orange fluorescence; percent of sucrose octasulfate shift, DMSO zero;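 active = mean Tm shift, scaled 0 neutral to 100 positive control, at about 1.3% or above, every replicate too, limit read from the data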
rRNA inh HTS: inhibitors of bacterial rRNA selective over humanized ribosomes; AID 720706; actives 1.6% (n = 350,000); GFP signal change (wild-type ribosome), % (no concentration beside the values); E. coli WT GFP vs humanized-ribosome RFP mutants, fluorescence, 24 h; active compounds read low; DMSO median 0, no signal -100;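 active = significant combined selectivity score with lowered wild-type GFP, culture density cut under 30%, mutant RFP and density less affected; inactive = any of these conditions unmet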
An asterisk follows results filed as active.

How did COc1ccc(NC(=O)C2C(c3ccccc3)C2(Cl)Cl)c(OC)c1 (stereo unspecified) do in these assays?
ADAM17 inh: -4.2; ADAM10 inh: 0.5; KLK7 zymogen act: -0.1; FGF22 binding: -0.2; rRNA inh HTS: 6.3

What do the screens show for `CC(C)C[C@H](NC(=O)c1[nH]cnc1C(=O)N[C@@H](Cc1ccccc1)C(=O)OC(C)(C)C)C(=O)OCc1ccccc1`?
ADAM17 inh: 6.9; ADAM10 inh: 12.8; KLK7 zymogen act: 0.0; FGF22 binding: 0.0; rRNA inh HTS: 9.7

Results for CCOC(=O)N1CCN(C(=O)c2ccc3c(c2)N(CC)CCS3)CC1 ?
ADAM17 inh: -54.1; ADAM10 inh: -205.8; KLK7 zymogen act: 13.5*; FGF22 binding: -0.1; rRNA inh HTS: -1.6

Results for CCC(=O)N1CC2(CCN(Cc3ccc(Cl)cc3)CC2)c2c([nH]c3cc(OC)ccc23)[C@@H]1CO ?
rRNA inh HTS: -4.9

How did O=C(COc1ccc(F)cc1Cl)NC1CCCCCC1 do in these assays?
ADAM17 inh: 2.1; ADAM10 inh: 0.6; KLK7 zymogen act: -0.1; FGF22 binding: -0.2; rRNA inh HTS: -22.2

Results for O=C(CCc1nnc(C2(c3ccc(Cl)cc3)CCC2)o1)NC1CC1 ?
ADAM17 inh: -5.7; ADAM10 inh: -13.1; KLK7 zymogen act: 0.0; FGF22 binding: 43.6*; rRNA inh HTS: -17.0

How did C[C@@H]1CN([C@@H](C)CO)C(=O)c2cc(C#Cc3ccc(F)cc3)cnc2O[C@H]1CN(C)Cc1ccccn1 do in these assays?
FGF22 binding: 0.0; rRNA inh HTS: 0.9

What do the screens show for `CC(C(=O)NC(C)(C)C)N1C(=O)c2cccc3cccc(c23)C1=O` (stereo unspecified)?
ADAM17 inh: -170.8; ADAM10 inh: -403.9; KLK7 zymogen act: -3.5; FGF22 binding: 43.0*; rRNA inh HTS: 4.5

How did COc1ccc(Nc2nc(N)c([N+](=O)[O-])c(NCCO)n2)cc1 do in these assays?
ADAM17 inh: 2.1; ADAM10 inh: -1.4; KLK7 zymogen act: 0.5; FGF22 binding: 0.0; rRNA inh HTS: -1.1

What do the screens show for `CC(C)c1nc(C(=O)N2CCc3c([nH]c4ccccc34)C2c2ccccn2)cs1` (stereo unspecified)?
ADAM17 inh: -1.1; ADAM10 inh: 6.9; KLK7 zymogen act: -0.3; FGF22 binding: 41.8; rRNA inh HTS: -30.4

What do the screens show for `CN(C)c1ccc(C(O)c2cc3ccccc3s2)cc1` (stereo unspecified)?
ADAM17 inh: 10.4*; ADAM10 inh: 12.6; KLK7 zymogen act: 0.3; FGF22 binding: -0.2; rRNA inh HTS: -1.9

How did O=C(/C=C/[C@H]1O[C@@H](n2cnc3c(NC(=O)c4ccccc4)ncnc32)[C@H](O)[C@@H]1O)NCc1cccc2ccccc12 do in these assays?
ADAM17 inh: -0.2; ADAM10 inh: 4.7; KLK7 zymogen act: 0.1; FGF22 binding: 0.1; rRNA inh HTS: -29.1*

How did CCCNC(=O)[C@H]1[C@H](CO)[C@H]2Cn3c(ccc(-c4ccc(F)cc4)c3=O)[C@@H]1N2CCC do in these assays?
FGF22 binding: 0.3; rRNA inh HTS: 1.3

Results for CC(=O)COc1ccc2c(-c3ccccc3)cc(=O)oc2c1C ?
ADAM17 inh: -8.6; ADAM10 inh: -20.4; KLK7 zymogen act: -7.6; FGF22 binding: 0.2; rRNA inh HTS: -17.9*

What do the screens show for `C[C@H](O)C#Cc1ccc2c(c1)O[C@@H](CN(C)Cc1ccncc1)[C@H](C)CN([C@@H](C)CO)S2(=O)=O`?
FGF22 binding: -0.1; rRNA inh HTS: -6.0

Results for Fc1ccc(-c2nnc(-c3ccc4ccccc4c3)o2)cc1 ?
ADAM17 inh: -11.1; ADAM10 inh: -36.9; KLK7 zymogen act: -14.9; FGF22 binding: -0.2; rRNA inh HTS: -6.9*

How did CCO[C@@H]1OC(C(=O)N2CCN(Cc3ccccc3)CC2)=C[C@H](c2ccc(C(F)(F)F)cc2)[C@H]1CCCO do in these assays?
ADAM17 inh: -0.4; ADAM10 inh: 5.0; KLK7 zymogen act: 0.4; FGF22 binding: 0.2; rRNA inh HTS: -46.7

Results for CC(C)OCCCNC(=O)Cc1ccc(F)cc1 ?
ADAM17 inh: -3.0; ADAM10 inh: 5.0; KLK7 zymogen act: -0.1; FGF22 binding: 43.3*; rRNA inh HTS: 15.1

Results for COc1cccc(/C=C(/C(=O)OCC(=O)NC2CCCCCCC2)c2ccccc2)c1 ?
ADAM17 inh: 4.2; ADAM10 inh: 7.8; KLK7 zymogen act: 0.4; FGF22 binding: 0.1; rRNA inh HTS: 0.6

How did COc1ccccc1NC(=O)Nc1nc2ccc(S(N)(=O)=O)cc2s1 do in these assays?
ADAM17 inh: -1.8; ADAM10 inh: -2.6; KLK7 zymogen act: -0.8; FGF22 binding: -0.5; rRNA inh HTS: -15.9*

What do the screens show for `CC(c1ccon1)N(C)C(=O)CCc1nnc(C2(c3ccc(Cl)cc3)CCC2)o1` (stereo unspecified)?
ADAM17 inh: -2.9; ADAM10 inh: -11.7; KLK7 zymogen act: -0.1; FGF22 binding: 43.3*; rRNA inh HTS: -4.4

How did C[C@H]1CN([C@@H](C)CO)C(=O)c2cc(Br)cnc2O[C@H]1CN(C)C(=O)NC1CCCC1 do in these assays?
rRNA inh HTS: 3.2

What do the screens show for `CCC(=O)N1CCC2(CC1)CN(Cc1ccccn1)[C@H](CO)c1[nH]c3cc(OC)ccc3c12`?
FGF22 binding: 0.0; rRNA inh HTS: 1.2

How did Nc1nc(-c2ccccc2)c(N=Nc2ccc(Cl)cc2)s1 do in these assays?
ADAM17 inh: -0.4; ADAM10 inh: -1.5; KLK7 zymogen act: -0.7; FGF22 binding: 0.3; rRNA inh HTS: -41.7*

What do the screens show for `CC(=O)c1sc2nc(C)c3c(c2c1N)CCCC3`?
ADAM17 inh: -70.9; ADAM10 inh: -180.7; KLK7 zymogen act: 1.6; FGF22 binding: 0.2; rRNA inh HTS: -33.2*

What do the screens show for `COc1cc2c(cc1NC(=O)c1ccco1)CCCC2`?
ADAM17 inh: -3.2; ADAM10 inh: -3.0; KLK7 zymogen act: -0.5; FGF22 binding: 0.1; rRNA inh HTS: -32.5*

How did COC(=O)c1cc(-c2cccs2)nn1-c1ccccc1 do in these assays?
ADAM17 inh: 1.3; ADAM10 inh: -1.7; KLK7 zymogen act: -0.3; FGF22 binding: -0.2; rRNA inh HTS: -28.9*

Results for CSc1ccccc1OCc1cc(C(=O)N2CCN(c3ccccc3)CC2C)no1 (stereo unspecified) ?
ADAM17 inh: 4.1; ADAM10 inh: 2.2; KLK7 zymogen act: -0.7; FGF22 binding: -0.2; rRNA inh HTS: 3.5

Results for Cc1noc(C)c1S(=O)(=O)Nc1ccc2c(c1)C(=O)N([C@@H](C)CO)C[C@@H](C)[C@H](CN(C)C(=O)Nc1ccc(F)cc1)OCCCC[C@@H](C)O2 ?
FGF22 binding: -0.1; rRNA inh HTS: 0.1

What do the screens show for `Cc1ccc(S(=O)(=O)Nc2ccc3c(c2)C(=O)N([C@H](C)CO)C[C@H](C)[C@H](CN(C)C)OCCCC[C@H](C)O3)cc1`?
FGF22 binding: 0.0; rRNA inh HTS: -4.2

Results for COc1ccc(C[C@H]2CCn3nncc3COC[C@H](CC(C)C)NC2=O)cc1 ?
rRNA inh HTS: 0.7

Results for O=C1/C(=C/c2ccc(O)cc2)SC(=S)N1CC1CCCO1 (stereo unspecified) ?
ADAM17 inh: 2.1; ADAM10 inh: 4.0; KLK7 zymogen act: -0.1; FGF22 binding: 0.2; rRNA inh HTS: -24.2*

Results for O=C(Nc1ccno1)Nc1ccc(Cl)cc1Cl ?
ADAM17 inh: -1.9; ADAM10 inh: 9.1; KLK7 zymogen act: 0.1; FGF22 binding: 0.2; rRNA inh HTS: -30.3*
